From PubChem
This is a sample that favours compounds with a hit; in the whole collection about 3.9% have one here.
TWEAK-Fn14 inh: blocks TWEAK-Fn14 interaction in a reporter cell assay | TWEAK-stimulated Fn14 reporter cells, luciferase luminescence, 8 h | inhibition, % at 10 µM | 360,000 tested, 2% active | AID 1159606; in the data active = inhibition above about 50%
TROY NFkB inh: TROY signaling inhibition; Q293 LMP1-TROYcd NF-kB luciferase reporter, 4 h; inhibition, % at 10 µM; 360,000 tested, 0.98% active;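 active = compounds whose plate-normalised and pattern-corrected inhibition of the luciferase reporter signal at the single screening dose is 50% or more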
HSP90 inh: blocks HSP90-mediated luciferase refolding in reticulocyte lysate. Rabbit reticulocyte lysate, luciferase refolding luminescence, 3 h. inhibition, % at 5.6 µM. 290,000 tested, 0.91% active. AID 1789;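 active = inhibition above the screen-wide mean plus 3 SD, computed separately per campaign, cut at about 16% in these data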;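 note: 0% = DMSO wells and 100% = 60 µM geldanamycin wells; inhibitors lower the luminescence because luciferase stays unfolded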
TRAIL sens C8: caspase-8 TRAIL sensitization. NB7+C8 cells + TRAIL, ATPlite viability luminescence. inhibition (viability loss, TRAIL sensitization), % at 10 µM. 360,000 tested, 1% active;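 active = compounds causing at least 50% loss of cell viability in the single-dose screen, relative to plate controls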
HIF-2a inh: HIF-2a inhibition; 786-0 RCC cells HIF-2a reporter, luciferase luminescence, overnight; AID 624352; inhibition, % at 18.8 µM; 360,000 tested, 0.72% active;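 active = inhibition of the luminescence signal of 40% or more relative to plate controls, in a single-dose primary screen at 18.75 µM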
aSyn UTR inh: 5' untranslated region of α-synuclein, MLPCN primary screen. inhibition, % (tested at 7.5 µM). alpha-synuclein 5'UTR reporter, inhibitor activity. 300,000 tested, 0.82% active; in the data active = inhibition above about 60%;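 note: H4 neuroglioblastoma cells stably carrying SNCA 5'UTR luciferase fusion; 0% = DMSO wells and 100% = positive control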
HSP90 inh confirm: confirmation of HSP90 inhibitors; shares compounds with HSP90 inh; rabbit reticulocyte lysate, luciferase refolding luminescence, 3 h; inhibition, % at 5.9 µM; 2,300 tested, 64% active; in the data active = inhibition above about 18%;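 note: 0% = vehicle wells and 100% = reference inhibitor wells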
FLuc counter: firefly luciferase inhibition, HSP90 counter-screen; shares compounds with HSP90 inh; 2,300 tested, 48% active; AID 1847; inhibition, % at 5.9 µM; purified native firefly luciferase, luminescence;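 active = inhibition above the mean inhibition of all tested sample wells plus 3 SD, cut at about 10% in these data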;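 note: 0% = DMSO with luciferase and 100% = wells lacking luciferase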
Target sequence (P08659 whole entry, looked up): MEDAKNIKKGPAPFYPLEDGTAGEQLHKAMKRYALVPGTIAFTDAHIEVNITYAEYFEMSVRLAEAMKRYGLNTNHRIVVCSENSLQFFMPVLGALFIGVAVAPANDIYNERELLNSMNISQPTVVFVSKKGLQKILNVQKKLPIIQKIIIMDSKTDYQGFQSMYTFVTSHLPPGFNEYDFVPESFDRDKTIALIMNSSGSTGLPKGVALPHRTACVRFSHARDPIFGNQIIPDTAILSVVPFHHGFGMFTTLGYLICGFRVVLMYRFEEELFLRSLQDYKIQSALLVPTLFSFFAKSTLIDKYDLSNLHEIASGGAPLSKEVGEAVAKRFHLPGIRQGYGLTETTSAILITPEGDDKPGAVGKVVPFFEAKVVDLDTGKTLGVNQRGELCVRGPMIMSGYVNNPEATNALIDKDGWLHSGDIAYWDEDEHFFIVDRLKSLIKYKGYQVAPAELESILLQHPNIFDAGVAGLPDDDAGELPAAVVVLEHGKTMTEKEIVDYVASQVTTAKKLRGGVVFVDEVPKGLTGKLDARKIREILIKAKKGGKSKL
* hit, by the source's call; / = no result given.

SMILES	TWEAK-Fn14 inh	TROY NFkB inh	HSP90 inh	TRAIL sens C8	HIF-2a inh	aSyn UTR inh	HSP90 inh confirm	FLuc counter
Cc1ccc(C(=O)Nc2cccc(NC(=O)c3cccnc3)c2)cc1	15	2	38*	-28	5	-19	0	-7
Cc1cc(C(=O)COC(=O)c2cccnc2Cl)c(C)n1CC1CCCO1 (stereo not drawn)	99*	88*	78*	16	-13	20	86*	82*
Cc1nc(-c2coc3cc(O)c(C)cc3c2=O)cs1	65*	34	18*	60*	-121	46	52*	51*
CC(=O)N1c2ccccc2Oc2cc3ccccc3cc21	-37	-32	21*	-5	-235	-61	47*	-13
Cc1cc(C)nc(Nc2nc(-c3ccccc3)cs2)n1	63*	39	28*	77*	-79	22	51*	37*
CC1=C(C)C(=O)C(CCCCC#CCCCC#CCO)=C(C)C1=O	24	10	5	-2	10	9	/	/
Cc1oc(-c2ccc3c(c2)OCCO3)cc1C(=O)NCC(=O)O	19	2	90*	1	-89	-126	95*	79*
COc1ccc(S(=O)(=O)N(C)C[C@H]2Oc3c(cccc3N(C)C)C(=O)N([C@H](C)CO)C[C@@H]2C)cc1	6	-9	/	5	10	/	/	/
CCC(CC)C(=O)N1CC(=O)Nc2ccc(F)cc2C1c1ccccc1 (stereo not drawn)	-22	-6	-1	13	19	-10	/	/
Cc1ccc2ccccc2c1C(O)c1ncc(-c2ccccc2F)[nH]1 (stereo not drawn)	6	2	/	-10	10	/	/	/
CN(CC(=O)Nc1c(Cl)cccc1Cl)C(=O)c1cc(S(=O)(=O)N(C)C)ccc1N1CCCC1	-6	-19	/	2	11	-3	/	/
COc1cccc(Nc2nc(-c3sc(N)nc3C)cs2)c1	-2	0	17*	-1	-216	-112	-5	-29
C[n+]1c(/C=C/c2ccc3c(c2)OCO3)ccc2ccccc21	82*	81*	32*	-1	-58	-150	54*	55*
O=C(Nc1cccc2cccnc12)c1csc(COCCO)n1	-6	-2	/	-7	-17	/	/	/
C[C@@H]1O[C@H](C2CCCCC2)Cc2[nH][nH]c(=O)c21	6	4	/	-11	7	/	/	/
Cc1ccc(S(=O)(=O)/N=C2/C=C(Sc3ncn[nH]3)C(=O)c3ccccc32)c(C)c1	/	/	85*	/	/	/	44*	38*
c1ccc(-c2nnc(-c3ccccn3)nc2NC2CCCCC2)cc1	-17	-5	22*	11	-27	101*	16*	-12
CN1CCN(c2ccc(NC(=O)c3ccc4ccccc4c3)cc2)CC1	78*	65*	25*	45	3	85*	31*	28*
CCCCCCCCN1C(=O)[C@H](CC(=O)NCCCC)C[C@@]2(C(=O)OC)CC(C)(C)CC=C12	/	/	/	3	12	/	/	/
Cc1ccc([N+](=O)[O-])cc1N=C1C(=O)Nc2ccccc21	-7	5	22*	2	18	0	-2	-11
COc1cc(C2NC(=S)NC3=C2CCc2ccccc23)cc(OC)c1OC (stereo not drawn)	3	-15	0	-9	12	16	/	/
O=c1cc(-c2cccc([N+](=O)[O-])c2)[nH][nH]1	-1	6	24*	0	16	7	0	-3
CC1(C(=O)NS(=O)(=O)C2CC2)CCCN(C(=O)COCc2ccccc2)C1 (stereo not drawn)	0	6	/	9	5	/	/	/
COc1cc(CCC(=O)OCC(=O)NCCc2ccc(S(N)(=O)=O)cc2)cc(OC)c1OC	-16	-9	/	3	3	/	/	/
Cc1nc(C(=O)O)cc2c1[nH]c1ccccc12	0	-4	/	-10	9	1	/	/
SMILES	TWEAK-Fn14 inh	TROY NFkB inh	HSP90 inh	TRAIL sens C8	HIF-2a inh	aSyn UTR inh	HSP90 inh confirm	FLuc counter
O=C(N/N=C/c1ccc2c(c1)OCO2)c1cccs1	-9	-32	4	41	-229	-135	/	/
CCc1nnc(NC(=O)c2n[nH]c(=O)c3ccccc23)s1	3	4	26*	1	10	-4	-6	-9
Clc1cccc(-c2ccc(CNCCCN3CCOCC3)o2)c1	5	11	27*	1	6	-20	1	-4
CC(C)(C)C(=O)Nc1ccc(N=Nc2ccccc2)cc1	4	83*	71*	82*	-2	79*	79*	74*
COc1ccc(C2C(C(=O)N3CCOCC3)c3ccccc3C(=O)N2c2ccc(OC)cc2)cc1 (stereo not drawn)	5	3	3	2	8	-2	/	/
COC(=O)CC1C(=O)NC(C)=C1C(=O)OC (stereo not drawn)	/	/	37*	/	/	3	3	1
O=[N+]([O-])c1ccccc1COc1ccc(Cl)c2cccnc12	65*	-3	21*	16	-175	8	48*	32*
Fc1cccc2sc(Nc3nc4cc5c(cc4s3)OCO5)nc12	-25	-70	-3	11	-193	-222	/	/
CCNC(=O)C1(C)CCCN(C(=O)c2cccc(C)c2C)C1 (stereo not drawn)	14	1	/	-16	7	/	/	/
COc1ccc(/C=C/C(=O)c2ccc(OC)cc2OC)cc1	1	-31	-6	14	-74	-114	/	/
COc1cccc(N=c2oc3ccccc3cc2-c2nc3ccccc3[nH]2)c1	75*	2	24*	38	-170	-80	-2	-13
S=C(Nc1cccnc1)Nc1ccccc1Br	-3	22	26*	19	-17	-1	-10	-11
CC(C)c1ccc2[nH]c(O)c(N=NC(=S)NCCc3ccccc3)c2c1	-8	8	5	12	16	-27	/	/
Cc1ccc(NCC(O)C(O)C(O)CO)c(N=Nc2ccccc2)c1C (stereo not drawn)	-1	-7	24*	-4	0	-17	-17	-6
Cc1nc(NC(=O)c2ccccc2)sc1-c1csc(Nc2cccc(F)c2)n1	/	/	37*	/	/	-81	28*	-19
CC1(C(=O)NCC2CCOCC2)Cc2c(-c3cccc(C(F)(F)F)c3)ccnc2O1 (stereo not drawn)	4	11	/	9	12	/	/	/
N#CCc1ccnc2ccccc12	3	7	/	-7	8	/	/	/
